Experimental findings from PubChem BioAssay (EPA / NIEHS) are described below.

Assay [1] can be described thus: ATG_TCF_b_cat_CIS: Attagene CIS-FACTORIAL HepG2 Assay for human T-Cell-Factor with beta-catenin (TCF/b-cat) (AID 2282965; active = hit-call score of the fitted dose curve at least 0.9, where 1 is the maximum; inactive = score below 0.9). The following applies: HepG2 TCF/beta-catenin cis-reporter transcription, actives raise or lower the signal. The essentials: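 Endogenous transcription factor activity is captured through cis-promoter reporter constructs transiently introduced into human HepG2 liver cells. Induced reporter mRNA is measured after 24 h and fitted bidirectionally relative to DMSO.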

Assay [2] is described as follows: ATG_TAL_CIS: Attagene CIS-FACTORIAL HepG2 Assay for human TAL Basal Promoter (AID 2282966; active = hit-call score of the fitted dose curve at least 0.9, where 1 is the maximum; inactive = score below 0.9;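 note: background control endpoint measuring basal TAL promoter reporter mRNA not a specific factor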). The note with it: HepG2 Attagene cis-factorial TAL promoter reporter; actives raise or lower the signal. The essentials: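 Endogenous transcription-factor activity is sensed in HepG2 cells through transfected cis-promoter reporter constructs. After 24 h dosing, reporter transcripts are quantified by RT-PCR and capillary electrophoresis. Gain or loss of signal is fitted relative to DMSO.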

Assay [3] can be described thus: ATG_TGFb_CIS: Attagene CIS-FACTORIAL HepG2 Assay for human Transforming Growth Factor (TGF) (AID 2282967; active = hit-call score of the fitted dose curve at least 0.9, where 1 is the maximum; inactive = score below 0.9). The following applies: HepG2 Attagene CIS TGFb reporter, mRNA transcription; actives raise or lower the signal. In a few lines:
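HepG2 cells transiently transfected with cis-promoter-driven multiple reporter units measure endogenous TF activity; reporter mRNA quantified at 24 h by RT-PCR, FAM labeling, HpaI digestion and capillary electrophoresis. Bidirectional fit vs DMSO.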

A short description of assay [4]: ATG_VDRE_CIS: Attagene CIS-FACTORIAL HepG2 Assay for human Vitamin D Receptor Element (VDRE) (AID 2282968; active = hit-call score of the fitted dose curve at least 0.9, where 1 is the maximum; inactive = score below 0.9). The following applies: HepG2 VDRE cis-reporter transcription, actives raise or lower the signal. The essentials: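 Measures endogenous factor activity through cis-element-driven reporter transcripts in transiently transfected HepG2. Cells are treated 24 h; reporter mRNA is quantified by RT-PCR and capillary electrophoresis; fitting is bidirectional.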

For assay [5], the target named is Nuclear receptor subfamily 1 group I member 3 (Homo sapiens) (UniProt Q14994). As to the kind of experiment: ATG_CAR_TRANS: Attagene TRANS-FACTORIAL HepG2 Assay for human Constitutive Androstane Receptor (CAR) (AID 2282969).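 Note: activators raise reporter mRNA above DMSO so AC50 marks induction.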 The following applies: HepG2 Attagene TRANS-FACTORIAL CAR reporter. The essentials:
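Signal is reporter mRNA induction relative to DMSO, measured 24 h after dosing by RT-PCR with fluorescent primer extension and capillary electrophoresis. Human HepG2 liver cells carried transiently transfected chimeric NR-Gal4/GAL4-UAS reporter constructs.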

In assay [6] the target is X-box-binding protein 1 (Homo sapiens) (UniProt P17861). As to the kind of experiment: ATG_Xbp1_CIS: Attagene CIS-FACTORIAL HepG2 Assay for human X-box Binding Protein 1 (XBP1) (AID 2282972; active = hit-call score of the fitted dose curve at least 0.9, where 1 is the maximum; inactive = score below 0.9). The following applies: HepG2 XBP1 cis-element reporter, Attagene multiplex; actives raise or lower the signal. The essentials:
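Changes in reporter transcript abundance, read by RT-PCR and capillary electrophoresis, reflect endogenous transcription factor activity. Transfected HepG2 cells received compound for 24 hours; DMSO defined baseline for bidirectional analysis.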

Assay [7] concerns the target Androgen receptor (Homo sapiens) (UniProt P10275). The experiment in a line: ATG_AR_TRANS: Attagene TRANS-FACTORIAL HepG2 Assay for human Androgen Receptor (AR) (AID 2282973). The following applies: HepG2 Attagene TRANS-FACTORIAL AR reporter transcription. The essentials:
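Transfected HepG2, 24 h treatment, chimeric NR-Gal4 driving GAL4-UAS reporters. mRNA induction by RT-PCR/capillary electrophoresis fluorescence; DMSO as negative control and baseline.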

Assay [8] can be described thus: ATG_M_06_TRANS: Attagene TRANS-FACTORIAL HepG2 Assay for M06 Transcription Factor (Internal Marker) (AID 2282983). The following applies: HepG2 Attagene TRANS M06 internal marker reporter. In a few lines:
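Human liver HepG2 cells bearing transiently transfected chimeric NR-GAL4 reporter units were treated with chemicals for 24 h. Total RNA was reverse-transcribed, reporter sequences amplified and labelled, then quantified by capillary electrophoresis. Activity was fitted upward relative to DMSO.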

Assay [9] can be described thus: ATG_M_32_TRANS: Attagene TRANS-FACTORIAL HepG2 Assay for M32 Transcription Factor (Internal Marker) (AID 2282984).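 Note: transcript level of a background control reporter unit measured by RT-PCR and capillary electrophoresis.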 The following applies: HepG2 Attagene TRANS M32 internal marker reporter. The essentials: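 Cell-based TRANS-format assay in HepG2: exogenous chimeric GAL4 reporter units transiently expressed, compounds applied 24 h. Reporter mRNA detected by RT-PCR plus capillary electrophoresis; this readout is an internal background marker.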

For assay [10], the target named is Estrogen receptor (Homo sapiens) (UniProt P03372). As to the kind of experiment: ATG_ERa_TRANS: Attagene TRANS-FACTORIAL HepG2 Assay for human Estrogen Receptor alpha (ERa) (AID 2282970). The following applies: HepG2 Attagene TRANS ERa GAL4 reporter, mRNA. The essentials:
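Transfected HepG2 cells carrying GAL4-UAS-driven reporter units were dosed for 24 hours. Total RNA was reverse-transcribed, reporter sequences PCR-amplified, FAM-labelled, HpaI-digested and resolved by capillary electrophoresis. Increases over DMSO control defined activity.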

For assay [11], the target named is Steroid hormone receptor ERR1 (Homo sapiens) (UniProt P11474). The experiment in a line: ATG_ERRa_TRANS: Attagene TRANS-FACTORIAL HepG2 Assay for human Estrogen-Related Receptor alpha (ERRa) (AID 2282971). The following applies: HepG2 Attagene TRANS reporter, ERRa transactivation. In a few lines:
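HepG2 cells were transiently transfected with multiple GAL4-UAS reporter units, then dosed with compound for 24 h. Total RNA was reverse-transcribed, reporter cDNA PCR-amplified and fluorescently labelled, and fragments resolved by capillary electrophoresis; induction was compared with DMSO.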

A short description of assay [12]: ATG_M_19_TRANS: Attagene TRANS-FACTORIAL HepG2 Assay for M19 Transcription Factor (Internal Marker) (AID 2282974). The note with it: HepG2 Attagene TRANS-FACTORIAL M19 internal marker reporter. In a few lines:
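24 h chemical exposure of transiently transfected HepG2 (MRTU library). RNA → oligo(dT) RT → PCR → 6-FAM labelling → HpaI cut → CE fluorescence. Positive-direction fit vs DMSO baseline; background internal-marker readout.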

The target in assay [13] is Estrogen-related receptor gamma (Homo sapiens) (UniProt P62508). As to the kind of experiment: ATG_ERRg_TRANS: Attagene TRANS-FACTORIAL HepG2 Assay for human Estrogen-Related Receptor gamma (ERRg) (AID 2282977).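 Note: hits increase reporter signal over DMSO so potencies reflect activators.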 The note with it: HepG2 Attagene TRANS reporter, ERRg transactivation. The essentials:
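Exogenous NR-Gal4 chimera activity was assessed in HepG2 cells bearing transfected GAL4-UAS reporters. After 24 h dosing, total RNA underwent RT-PCR, fluorescent primer extension and HpaI digestion before capillary electrophoresis, with gain of signal scored against DMSO.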

The target in assay [14] is Bile acid receptor (Homo sapiens) (UniProt Q96RI1). As to the kind of experiment: ATG_FXR_TRANS: Attagene TRANS-FACTORIAL HepG2 Assay for Farnesoid X Receptor (FXR) (AID 2282979).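 Note: hits raise reporter mRNA above DMSO so AC50 marks FXR activation.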 The following applies: HepG2 Attagene TRANS FXR-GAL4 reporter transcription. The essentials:
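Chimeric FXR-GAL4 activity in transiently transfected human HepG2 liver cells is scored as induction of reporter mRNA after 24 h of dosing. Detection uses RT-PCR with fluorescent labelling and capillary electrophoresis, with DMSO serving as baseline.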

Assay [15] concerns the target Oxysterols receptor LXR-beta (Homo sapiens) (UniProt P55055). As to the kind of experiment: ATG_LXRb_TRANS: Attagene TRANS-FACTORIAL HepG2 Assay for human Liver X Receptor beta (LXRb) (AID 2282981). The note with it: HepG2 Attagene TRANS GAL4-LXRb reporter, mRNA. The essentials:
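After 24 h of chemical treatment, transfected HepG2 cells yield total RNA; reporter cDNA is PCR-amplified, FAM-labelled, HpaI-cut and run on capillary electrophoresis. Signal reflects chimeric LXRb-Gal4 activity on GAL4-UAS reporters.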

The nature of assay [16]: ATG_GAL4_TRANS: Attagene TRANS-FACTORIAL HepG2 Assay for GAL4 (Internal Marker) (AID 2282976). The note with it: HepG2 Attagene TRANS GAL4 internal marker reporter. The essentials:
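Fluorescence from capillary electrophoresis of labelled RT-PCR products quantifies reporter mRNA induction after 24 h dosing of HepG2 cells carrying transfected GAL4-UAS reporter transcription units. Vehicle DMSO serves as baseline.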

Assay [17] addresses Glucocorticoid receptor (Homo sapiens) (UniProt P04150). As to the kind of experiment: ATG_GR_TRANS: Attagene TRANS-FACTORIAL HepG2 Assay for human Glucocorticoid Receptor (GR) (AID 2282978).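 Note: activators score as hits since higher reporter transcript over DMSO is fitted.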 The note with it: HepG2 Attagene TRANS GR reporter, mRNA transcription. In a few lines:
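Transient MRTU transfection of HepG2 (GAL4-UAS reporters, exogenous NR-GAL4 chimeras), 24 h dosing. Readout: reporter transcript via RT-PCR + capillary electrophoresis fluorescence. Positive direction vs DMSO baseline.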

Records with an inconclusive call do not appear. Calls of active or inactive are those of the source. Rule for the calls, unless noted: active = hit-call score of the fitted dose curve at least 0.9, where 1 is the maximum; inconclusive = response in the unintended direction; inactive = score below 0.9.

Glucocorticoid receptor (Homo sapiens), sequence (P04150 whole entry, looked up, the tested form may be a part): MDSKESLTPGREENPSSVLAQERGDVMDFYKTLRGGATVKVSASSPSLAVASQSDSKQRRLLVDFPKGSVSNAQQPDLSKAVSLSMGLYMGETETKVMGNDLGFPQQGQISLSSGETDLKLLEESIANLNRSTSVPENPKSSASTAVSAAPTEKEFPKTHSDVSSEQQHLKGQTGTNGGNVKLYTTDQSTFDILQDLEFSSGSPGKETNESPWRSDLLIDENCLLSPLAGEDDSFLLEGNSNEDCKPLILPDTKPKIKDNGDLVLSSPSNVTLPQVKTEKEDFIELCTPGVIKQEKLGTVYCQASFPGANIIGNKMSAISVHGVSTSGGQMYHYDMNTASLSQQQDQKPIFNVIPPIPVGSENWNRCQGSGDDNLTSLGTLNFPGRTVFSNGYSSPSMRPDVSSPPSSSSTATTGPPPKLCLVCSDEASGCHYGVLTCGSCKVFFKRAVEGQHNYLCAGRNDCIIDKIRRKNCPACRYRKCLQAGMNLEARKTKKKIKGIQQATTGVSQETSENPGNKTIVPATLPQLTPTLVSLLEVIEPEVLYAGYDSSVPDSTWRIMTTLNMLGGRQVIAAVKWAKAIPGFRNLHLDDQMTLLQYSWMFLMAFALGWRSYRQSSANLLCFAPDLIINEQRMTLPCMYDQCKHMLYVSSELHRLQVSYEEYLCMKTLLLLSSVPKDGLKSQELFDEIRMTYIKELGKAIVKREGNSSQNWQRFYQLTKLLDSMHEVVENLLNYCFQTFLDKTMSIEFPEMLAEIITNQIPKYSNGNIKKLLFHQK
Bile acid receptor (Homo sapiens), sequence (Q96RI1 whole entry, looked up, the tested form may be a part): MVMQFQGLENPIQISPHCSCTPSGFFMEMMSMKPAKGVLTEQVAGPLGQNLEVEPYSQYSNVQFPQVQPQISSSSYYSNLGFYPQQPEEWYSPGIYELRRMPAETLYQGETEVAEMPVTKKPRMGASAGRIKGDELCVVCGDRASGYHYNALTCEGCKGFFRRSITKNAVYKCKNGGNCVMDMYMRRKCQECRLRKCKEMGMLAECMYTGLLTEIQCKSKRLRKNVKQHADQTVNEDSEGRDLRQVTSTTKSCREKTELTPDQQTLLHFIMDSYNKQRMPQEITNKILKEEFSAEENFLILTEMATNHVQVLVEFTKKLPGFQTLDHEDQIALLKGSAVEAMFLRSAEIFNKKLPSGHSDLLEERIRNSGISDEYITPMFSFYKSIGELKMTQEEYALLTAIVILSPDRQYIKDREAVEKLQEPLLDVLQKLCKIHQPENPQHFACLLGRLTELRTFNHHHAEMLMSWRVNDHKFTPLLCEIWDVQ
Nuclear receptor subfamily 1 group I member 3 (Homo sapiens), sequence (Q14994 whole entry, looked up, the tested form may be a part): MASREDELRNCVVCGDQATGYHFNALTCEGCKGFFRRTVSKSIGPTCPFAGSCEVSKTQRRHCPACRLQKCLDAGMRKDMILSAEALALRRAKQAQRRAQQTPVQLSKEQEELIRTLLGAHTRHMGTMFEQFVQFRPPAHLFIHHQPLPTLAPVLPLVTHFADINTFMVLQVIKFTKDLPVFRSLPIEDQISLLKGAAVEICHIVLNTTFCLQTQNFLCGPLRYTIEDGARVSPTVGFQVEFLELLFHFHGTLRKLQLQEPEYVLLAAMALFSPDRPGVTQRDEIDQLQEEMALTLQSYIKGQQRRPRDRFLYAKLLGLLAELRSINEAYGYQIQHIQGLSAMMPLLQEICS
Estrogen receptor (Homo sapiens), sequence (P03372 whole entry, looked up, the tested form may be a part): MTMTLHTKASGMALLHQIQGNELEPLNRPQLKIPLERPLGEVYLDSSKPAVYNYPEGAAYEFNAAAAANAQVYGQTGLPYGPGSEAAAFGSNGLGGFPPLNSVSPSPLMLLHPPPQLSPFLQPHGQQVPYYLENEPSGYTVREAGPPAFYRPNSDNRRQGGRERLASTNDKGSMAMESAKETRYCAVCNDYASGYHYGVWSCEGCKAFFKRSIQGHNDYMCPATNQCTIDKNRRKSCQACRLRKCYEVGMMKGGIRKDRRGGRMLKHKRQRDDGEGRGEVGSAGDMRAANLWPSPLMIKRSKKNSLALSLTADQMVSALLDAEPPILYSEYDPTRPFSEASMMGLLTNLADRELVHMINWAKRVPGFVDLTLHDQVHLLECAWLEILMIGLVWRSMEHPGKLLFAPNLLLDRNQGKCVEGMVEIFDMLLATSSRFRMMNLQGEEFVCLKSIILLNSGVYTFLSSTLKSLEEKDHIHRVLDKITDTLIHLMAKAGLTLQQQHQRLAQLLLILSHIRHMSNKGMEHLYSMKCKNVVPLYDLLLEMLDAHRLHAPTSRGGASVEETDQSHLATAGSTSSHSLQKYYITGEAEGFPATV
X-box-binding protein 1 (Homo sapiens), sequence (P17861 whole entry, looked up): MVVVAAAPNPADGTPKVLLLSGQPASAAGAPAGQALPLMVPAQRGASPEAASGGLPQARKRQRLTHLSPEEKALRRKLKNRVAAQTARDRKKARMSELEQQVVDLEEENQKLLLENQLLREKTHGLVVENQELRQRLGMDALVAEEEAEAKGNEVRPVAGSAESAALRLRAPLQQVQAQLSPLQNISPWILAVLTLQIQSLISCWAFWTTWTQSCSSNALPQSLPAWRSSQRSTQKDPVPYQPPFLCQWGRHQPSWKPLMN
Steroid hormone receptor ERR1 (Homo sapiens), sequence (P11474 whole entry, looked up, the tested form may be a part): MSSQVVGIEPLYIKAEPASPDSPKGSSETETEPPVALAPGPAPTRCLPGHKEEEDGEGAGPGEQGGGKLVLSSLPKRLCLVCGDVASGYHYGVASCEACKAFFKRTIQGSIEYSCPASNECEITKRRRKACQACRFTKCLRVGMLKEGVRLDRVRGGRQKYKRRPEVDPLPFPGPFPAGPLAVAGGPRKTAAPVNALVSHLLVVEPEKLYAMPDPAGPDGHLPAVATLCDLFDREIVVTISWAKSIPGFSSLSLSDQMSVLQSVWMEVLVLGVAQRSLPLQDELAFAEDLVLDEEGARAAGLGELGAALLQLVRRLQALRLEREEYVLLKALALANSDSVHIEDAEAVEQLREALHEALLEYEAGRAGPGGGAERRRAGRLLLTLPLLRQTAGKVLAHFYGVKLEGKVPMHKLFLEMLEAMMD
Oxysterols receptor LXR-beta (Homo sapiens), sequence (P55055 whole entry, looked up, the tested form may be a part): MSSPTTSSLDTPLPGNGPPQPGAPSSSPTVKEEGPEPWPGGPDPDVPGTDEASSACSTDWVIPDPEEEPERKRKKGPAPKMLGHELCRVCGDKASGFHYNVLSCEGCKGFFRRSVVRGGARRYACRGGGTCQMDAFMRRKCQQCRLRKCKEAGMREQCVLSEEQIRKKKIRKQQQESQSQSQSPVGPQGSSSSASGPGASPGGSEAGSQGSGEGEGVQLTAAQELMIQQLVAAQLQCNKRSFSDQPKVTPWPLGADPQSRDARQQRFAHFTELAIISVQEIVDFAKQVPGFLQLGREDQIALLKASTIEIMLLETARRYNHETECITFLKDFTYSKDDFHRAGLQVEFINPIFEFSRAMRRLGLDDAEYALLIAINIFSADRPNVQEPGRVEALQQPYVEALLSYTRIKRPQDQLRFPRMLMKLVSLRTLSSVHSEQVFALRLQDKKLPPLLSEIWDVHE
Androgen receptor (Homo sapiens), sequence (P10275 whole entry, looked up, the tested form may be a part): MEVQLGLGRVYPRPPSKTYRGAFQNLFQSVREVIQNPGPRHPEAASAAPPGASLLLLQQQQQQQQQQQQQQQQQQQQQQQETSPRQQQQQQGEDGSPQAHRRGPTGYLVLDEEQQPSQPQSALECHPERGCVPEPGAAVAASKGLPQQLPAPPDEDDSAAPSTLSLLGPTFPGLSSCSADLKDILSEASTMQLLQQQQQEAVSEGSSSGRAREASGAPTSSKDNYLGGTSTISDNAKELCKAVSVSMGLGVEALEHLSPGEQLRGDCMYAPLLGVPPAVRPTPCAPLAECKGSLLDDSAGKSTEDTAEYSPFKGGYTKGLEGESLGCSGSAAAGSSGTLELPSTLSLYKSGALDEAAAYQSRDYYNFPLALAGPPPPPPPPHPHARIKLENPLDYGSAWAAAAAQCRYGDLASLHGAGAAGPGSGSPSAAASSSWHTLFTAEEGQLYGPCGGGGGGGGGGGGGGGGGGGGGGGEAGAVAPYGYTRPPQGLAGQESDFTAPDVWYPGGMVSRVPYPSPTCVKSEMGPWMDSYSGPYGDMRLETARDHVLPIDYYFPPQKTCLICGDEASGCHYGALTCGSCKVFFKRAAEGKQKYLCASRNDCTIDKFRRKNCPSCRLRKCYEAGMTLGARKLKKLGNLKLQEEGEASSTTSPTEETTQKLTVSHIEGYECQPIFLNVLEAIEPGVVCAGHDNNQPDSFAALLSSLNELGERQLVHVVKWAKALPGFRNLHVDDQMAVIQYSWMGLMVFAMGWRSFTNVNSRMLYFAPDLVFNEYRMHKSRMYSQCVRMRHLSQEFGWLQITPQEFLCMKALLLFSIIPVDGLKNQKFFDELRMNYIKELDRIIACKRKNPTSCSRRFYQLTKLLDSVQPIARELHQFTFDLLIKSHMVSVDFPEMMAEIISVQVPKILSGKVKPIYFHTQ
Estrogen-related receptor gamma (Homo sapiens), sequence (P62508 whole entry, looked up, the tested form may be a part): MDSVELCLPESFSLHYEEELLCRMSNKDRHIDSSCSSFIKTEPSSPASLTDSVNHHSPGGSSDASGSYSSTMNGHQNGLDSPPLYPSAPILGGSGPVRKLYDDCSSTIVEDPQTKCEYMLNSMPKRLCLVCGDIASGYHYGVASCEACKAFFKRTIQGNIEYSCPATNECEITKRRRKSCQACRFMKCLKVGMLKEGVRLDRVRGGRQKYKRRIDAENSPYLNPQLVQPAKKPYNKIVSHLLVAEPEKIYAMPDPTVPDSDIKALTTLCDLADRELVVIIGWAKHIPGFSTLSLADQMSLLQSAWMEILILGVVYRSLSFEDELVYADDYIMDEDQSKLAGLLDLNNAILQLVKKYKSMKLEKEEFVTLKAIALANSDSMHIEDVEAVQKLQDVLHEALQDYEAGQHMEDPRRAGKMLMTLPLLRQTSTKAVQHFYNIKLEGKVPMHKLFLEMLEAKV

Take `N#C/C=C/c1ccccc1`: the result in assay [1], in assay [2], in [3], in assay [4], in assay [5] and in [6] was inactive. Moreover, the outcome in assay [7], in assay [8] and in assay [9] was inactive.
Regarding `O=[N+]([O-])c1ccc(Cl)c(Cl)c1`, the outcome in [1], in assay [2], in [3], in [4], in assay [10] and in assay [11] was inactive. Moreover, the call in assay [6], in assay [12], in assay [13], in assay [14], in [15] and in [8] was inactive.
Consider `CC(O)C#N` (centres undefined), for which the compound was called inactive in [1], in assay [2], in assay [3], in [4], in assay [10] and in assay [6]. The compound was called inactive in [7], in [16], in assay [17], in [14] and in assay [8].
With `ClC(Cl)c1ccccc1`, the compound was classed as inactive in assay [1], in assay [2], in assay [3], in [4], in assay [5] and in assay [11]. Moreover, the result in assay [6], in assay [12], in [16], in assay [13], in [17] and in [15] was inactive. For the same compound, in [9], the call was inactive.
Usually AC50 stands for the midpoint of the concentration-response curve, whichever way the signal moves. On to `CC1(C)CN=C(NN=C(/C=C/c2ccc(C(F)(F)F)cc2)/C=C/c2ccc(C(F)(F)F)cc2)NC1`, for which the concentration at half-maximal activity (AC50) in assay [1] is 19.4 µM (active); in assay [2] it was 4.22 µM (active); in assay [3], 11.1 µM (active); in assay [10], 4.59 µM (active). The result in assay [4], in [5], in assay [6], in assay [17] and in [14] was inactive.
Turning to `CC(Cl)CN(C)C` (centres undefined), the compound was called inactive in assay [1], in [2], in assay [3], in assay [4], in assay [10] and in [6]. Moreover, the compound was classed as inactive in assay [12], in assay [17], in assay [8] and in assay [9].
